ChEMBL document CHEMBL3988442, “University of Dundee, Small-Polar-MMV Screening Library” (2021)
The whole screen tested about 67,000 compounds, of which about 300 (0.45%) showed an effect of 50% or more. What follows is part of a selection rich in strong results, with near analogues and random picks from the rest.

Target: Polyketide synthase Pks13 (Mycobacterium tuberculosis (strain ATCC 25618 / H37Rv)) (UniProt I6X8D2)
Assay: Mycobacterium tuberculosis Polyketide synthase 13 Thioesterase (PKS13)
Type: functional
Parameters: scale not given: in the data most compounds retested in dose-response had high values
Settings: 30 µM

Sequence of Polyketide synthase Pks13 (Mycobacterium tuberculosis (strain ATCC 25618 / H37Rv)) (I6X8D2 whole entry): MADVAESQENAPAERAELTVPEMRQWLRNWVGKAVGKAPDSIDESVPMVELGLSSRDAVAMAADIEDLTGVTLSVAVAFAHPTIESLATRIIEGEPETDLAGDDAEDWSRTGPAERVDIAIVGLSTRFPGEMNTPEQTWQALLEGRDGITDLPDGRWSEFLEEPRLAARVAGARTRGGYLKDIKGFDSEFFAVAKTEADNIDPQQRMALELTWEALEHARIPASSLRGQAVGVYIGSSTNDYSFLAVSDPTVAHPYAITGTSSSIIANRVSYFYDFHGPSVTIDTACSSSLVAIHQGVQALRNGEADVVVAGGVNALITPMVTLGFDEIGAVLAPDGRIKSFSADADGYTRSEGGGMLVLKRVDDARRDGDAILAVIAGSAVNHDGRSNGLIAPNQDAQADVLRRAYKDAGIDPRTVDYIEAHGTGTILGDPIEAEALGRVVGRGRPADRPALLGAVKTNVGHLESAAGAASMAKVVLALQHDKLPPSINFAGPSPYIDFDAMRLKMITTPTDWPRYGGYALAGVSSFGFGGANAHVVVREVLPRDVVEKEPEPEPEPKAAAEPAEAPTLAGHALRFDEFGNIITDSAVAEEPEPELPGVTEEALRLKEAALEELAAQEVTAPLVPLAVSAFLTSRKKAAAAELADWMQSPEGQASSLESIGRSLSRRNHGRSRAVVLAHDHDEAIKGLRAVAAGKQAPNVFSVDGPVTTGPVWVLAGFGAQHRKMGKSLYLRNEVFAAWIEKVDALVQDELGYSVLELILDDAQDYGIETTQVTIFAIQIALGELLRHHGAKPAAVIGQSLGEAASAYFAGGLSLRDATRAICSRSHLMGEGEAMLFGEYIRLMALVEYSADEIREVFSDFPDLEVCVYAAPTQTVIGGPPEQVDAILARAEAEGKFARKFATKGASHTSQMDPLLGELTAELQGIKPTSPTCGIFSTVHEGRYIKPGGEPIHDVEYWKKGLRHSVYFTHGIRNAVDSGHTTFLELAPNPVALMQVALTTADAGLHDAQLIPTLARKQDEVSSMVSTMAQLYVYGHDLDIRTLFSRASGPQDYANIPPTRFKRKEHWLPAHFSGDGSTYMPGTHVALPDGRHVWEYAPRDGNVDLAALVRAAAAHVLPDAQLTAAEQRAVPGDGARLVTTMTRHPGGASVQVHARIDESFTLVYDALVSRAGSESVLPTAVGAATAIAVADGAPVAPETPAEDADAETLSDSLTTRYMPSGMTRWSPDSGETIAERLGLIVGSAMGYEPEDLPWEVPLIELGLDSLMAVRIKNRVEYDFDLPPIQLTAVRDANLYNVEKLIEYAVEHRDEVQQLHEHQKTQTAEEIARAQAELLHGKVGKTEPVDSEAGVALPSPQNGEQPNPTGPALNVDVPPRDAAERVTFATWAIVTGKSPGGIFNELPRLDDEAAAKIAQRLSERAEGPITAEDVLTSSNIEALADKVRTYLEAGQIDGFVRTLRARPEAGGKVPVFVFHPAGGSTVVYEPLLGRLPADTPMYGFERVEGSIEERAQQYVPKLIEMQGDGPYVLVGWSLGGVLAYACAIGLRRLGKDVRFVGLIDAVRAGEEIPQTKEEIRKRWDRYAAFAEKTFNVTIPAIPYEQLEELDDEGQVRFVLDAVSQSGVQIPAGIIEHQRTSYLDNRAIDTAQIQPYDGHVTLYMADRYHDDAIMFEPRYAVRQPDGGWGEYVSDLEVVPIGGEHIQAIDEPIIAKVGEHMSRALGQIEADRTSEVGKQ

SMILES | Percent Effect [%]
COCCN1C[C@H]2[C@@H](C1)N(C(=O)COc1ccccc1)CC[C@H]2OC | -22.6
CC1(C)Cc2ccccc2-c2nc(NCCCO)[nH]c(=O)c21 | 62.7
O=C(Nc1cccnc1)[C@@H]1COC[C@H]2CN(C3CCCC3)C[C@H]21 | -9.56
CNC(=O)N1CCc2cc(C(=O)N(C)C)c(NCC3CC3)nc2CC1 | 4.02
Cc1noc([C@H]2C[C@H]3CN(C(=O)Cc4ccsc4)CC[C@H]3O2)n1 | -10.9
COC[C@@]12CCO[C@@H]1CCN(C(=O)COc1ccccc1OC)C2 | -28.6
CC(C(=O)NCCOc1ccc2c(c1)OCO2)n1cncn1 (stereo not given) | -36.9
O=C(CCn1cncn1)N1C[C@H]2CC[C@@H]1CN(Cc1ccncc1)C2 | 0.614
Cc1cccc(CN2C[C@@H]3OCCN(c4cnccn4)[C@@H]3C2)n1 | -4.22
Cc1ccnn1-c1ccc(C(=O)N2CCN(c3cnccn3)CC2)cc1 | 1.07
CN(C)C(=O)C1CCN(c2cncc(-n3cccn3)n2)CC1 | 9.49
Cc1nc2c(c(N(C)C)n1)CCN(C(=O)c1ccc(N)nc1)C2 | -0.177
Cc1cc(C)c2cc(CNCc3cccnc3)c3nn(C)c(=O)n3c2c1 | 112
Cc1ccc(Cl)cc1C(=O)N1CCC2(CC1)c1ccccc1[C@@H](N)[C@@H]2O | -27.1
COCc1noc(-c2ccc(N(C)Cc3ncccc3C)nc2)n1 | 5.81
CC(C)(C)c1cc(NC(=O)CN2CCC(N3CCNC3=O)CC2)on1 | 80.9
CC(C)N1[C@H](Cn2cncn2)C[C@@H]2CN(Cc3cccs3)CC[C@@H]21 | 2.62
CCCOc1ccc(Cl)cc1CNc1ncnc2oc(C)nc12 | 78.9
Cc1cccc(OC2CCN(c3nccnc3C#N)CC2)n1 | 85.3
CC(C)c1cc(N2CC[C@H](F)C2)n2nccc2n1 | -11.1
Cc1cc2c(N)nc(=O)n(CC(=O)Nc3ccccc3)c2s1 | 61
CC(C)c1noc(CC[C@@H]2CCCN3CCCC[C@H]23)n1 | -17.9

SMILES | Percent Effect [%]
COCCNC(=O)c1nc(-c2cn(C)cn2)n2ccccc12 | 21.3
N#Cc1cnn(-c2ccc(C(=O)N(C3CCCCC3)C3CC3)cc2)c1N | -18
Cc1nc(CNC(=O)NC(C)c2ccc3c(c2)OCCCO3)cs1 (stereo not given) | -3.62
Cc1cccc(CN2C[C@H]3C[C@H](C(=O)NCc4cccnc4)[C@@H](C2)O3)c1 | 2.63
COc1ccc(CN2CC[C@@H]3CN(S(C)(=O)=O)CCO[C@@H]3C2)cc1 | -17.7
CC(C)C(=O)N1CCC(n2nc(-c3ccco3)ccc2=O)CC1 | 0.602
O=C1CNc2ncnc(N3CCN(Cc4ccccc4F)CC3)c2N1 | 84.6
COc1cc(N2C[C@@H]3COC[C@]3(COCc3cccc(C)n3)C2)ncn1 | -18.9
O=C([C@H]1CC[C@@H]2[C@@H](CCN2C2CCOCC2)O1)N1CCOCC1 | 5.19
COc1cccc(N2CCN(C(=O)C(C)Oc3ccccc3)CC2=O)c1 (stereo not given) | -5.21
O=C([C@H]1COC[C@H]2CN(C3CCCC3)C[C@H]21)N1CCCCO1 | -0.965
Cc1ccc(CN2CCCC(c3nn(C)c4nccnc34)C2)s1 (stereo not given) | 115
CN(C)C(=O)c1cc2c(nc1NCC1CC1)CCNCC2 | -20.1
Cc1noc(C)c1CN1C[C@@H]2COC[C@@H](C(=O)N3CCCCO3)[C@@H]2C1 | 6.29
Cc1ccc(CNC(=O)C2CCCCN2C(=O)OC(C)(C)C)cn1 (stereo not given) | 56.8
COc1ccc(CN2C[C@@H]3OCCN(c4ncccn4)[C@@H]3C2)cc1 | -27.4
O=S(=O)(c1c(N2CCCC2)ccc2nonc12)N1CCCC1 | 32.4
Cn1ccc(C(=O)N2C[C@@H]3CN(CC4CC4)CCO[C@@H]3C2)n1 | -15.9
NC(=O)c1cc(-n2cc(-c3cccc(C(=O)O)c3)cn2)cs1 | -18.4
Cc1ccc2[nH]c(CO[C@H]3CN(c4ccc(C#N)cn4)C[C@H]3F)nc2c1 | 53.9
CCS(=O)(=O)N1C[C@@H](C(=O)NC(C)C)[C@@]2(Cc3ccccc3C(=O)N2)C1 | 9.59
Cc1n[nH]c(SCC(=O)N2C[C@H]3CC[C@@H]2CN(c2ncccn2)C3)n1 | 53.5

SMILES | Percent Effect [%]
Cn1c(Cn2ncc(N3CCCCC3)cc2=O)nc2ccccc21 | 91
CC(C)OCc1ncn2c1CN(Cc1ccc(F)cc1)CCC2 | -26.5
CN(C)c1nccc(N2CCO[C@H]3CN(Cc4ccco4)C[C@H]32)n1 | -3.24
O=C(Nc1cnccn1)[C@H]1CO[C@H]2CCN(c3ncc(F)cn3)C[C@H]2C1 | -40.3
c1ccc2oc(CCCN3CCCCC3Cn3cncn3)nc2c1 (stereo not given) | 58.4
Cc1ccc(NC(=O)c2nc3c(s2)CCCN3C(=O)C2CC2)cn1 | 56.3
O=C(c1ccco1)N1CC[C@@H]2O[C@H](COCCN3CCCC3)CC[C@@H]21 | -19.5
O=C(C1CC1)N1CCN2C[C@@H](CO)[C@H](c3ccccc3)[C@H]2C1 | 2.09
CC(C)=CCN1CCN(C(=O)COc2ccccc2)[C@H]2CS(=O)(=O)C[C@H]21 | -8.58
O=C(Nc1ccccc1)N1C[C@H]2C[C@H](C(=O)N3CCCC3)[C@@H](C1)O2 | -39.5
CC(=O)c1cc(CN2C[C@H]3CC[C@@H]2CN(S(=O)(=O)N(C)C)C3)cs1 | -12.2
Cc1ncsc1C(=O)OCC1CCN(c2ccccc2)C1 (stereo not given) | 30.2
CN(Cc1ccc(N2CCCCC2)cc1)Cc1noc(C(C)(C)C)n1 | 85.2
Cc1cscc1C(=O)Nc1cc(CSCCO)ccn1 | 11.8
Cc1cc(C)n(-c2cncc(NCCNC(=O)c3cccnc3)n2)n1 | 2.44
O=C(NC[C@]12COC[C@H]1CN(Cc1ccncc1)C2)c1ccno1 | -9.3
CNC(=O)CN1CC[C@H]2CN(C(=O)c3cccc(C)c3)C[C@H]2C1 | -11
COC(=O)C(C)(C)NC(=O)c1cc2sc(N(C)C)nc2s1 | 52.3
Cc1cc(CN(C)C(=O)c2ccc(N(C)C)nc2)no1 | -10.8
CCN1CC[C@@]2(C(=O)N3CCOCC3)CCN(C(=O)NC)CC[C@@H]12 | -31.8
Cn1ccnc1CN1C[C@H](N2CCOCC2)[C@@H]2OCCC[C@@H]21 | -10.5
Cc1ccc(N2CCCC3(COCCN(c4nccs4)C3)C2)nn1 (stereo not given) | -10.9

SMILES | Percent Effect [%]
CN(C)c1nccc(-c2cnc(N(C)C)[nH]c2=O)n1 | 16.6
Cn1cc(Br)c(C(=O)NCCCn2cc(Br)cn2)n1 | 27.2
Cc1nnc(N2C[C@@H]3CCCO[C@@H]3[C@H](N(C)C)C2)s1 | 26.3
CCOC(=O)N1CCc2ccccc2C12CCNCC2 | 5.43
O=C(c1cscn1)N1CC[C@H]2[C@@H]1CCC(=O)N2c1ccccc1 | -9.46
Cn1cc(CN2C[C@@H](NC(=O)c3cscn3)[C@H]3OCCC[C@H]32)cn1 | -41.4
O=c1[nH]c(NC2CCCC2)nc2nccc(-c3ccsc3)c12 | 43
O=C1CCCC2=C1C(c1cc(Cl)ccc1F)Nc1nonc1N2 (stereo not given) | -14.9
CCS(=O)(=O)N1CCc2cc(C(=O)NC)c(NCC3CC3)nc2CC1 | 23.6
CSCC[C@@H]1CN2CCC[C@H]2CN1Cc1coc2ccc(Cl)cc2c1=O | -2.59
CCNc1nc(-c2cccnc2)c(-c2ccnc(NS(C)(=O)=O)n2)s1 | 17.5
CC1CCN(S(=O)(=O)c2cccn(CC(=O)NC(C)(C)C)c2=O)CC1 | -9.8
CS(=O)(=O)NC[C@]12COC[C@H]1CN(C(=O)c1ccncn1)C2 | -5.6
CC(C)(C)C(=O)N1CCCN(c2ncnc3nc(N)ccc23)CC1 | 18.3
CN(C)C(=O)CN1C[C@@H]2CC[C@H](C1)N(C(=O)CCn1cncn1)C2 | -4.82
CC(C)CCN1CCc2cc(C(=O)N(C)C)c(NCC3CC3)nc2CC1 | -8.68
Cc1cnc(N2CCN3C[C@H](OCc4ccccn4)C[C@H]3C2)nc1 | -24.2
Cc1ccoc1C(=O)N1C[C@@H]2COC[C@]2(CNS(C)(=O)=O)C1 | -15.4
Cc1cc(CN2C[C@H]3CCC[C@@]3(COCc3csc(C)n3)C2)no1 | -42.7
COc1cc(/C=C/c2ncc(C(=O)O)s2)cc(Cl)c1O | 64.9
Cc1nc([C@@H]2C[C@@H]3CCN(Cc4cnn(C)c4)C[C@H]3O2)sc1C | -30.4
NC(=O)C1CCN(C(=O)NCc2ccc3c(c2)OCCO3)CC1 | -21.9

SMILES | Percent Effect [%]
Cn1cnc(-c2nc(C(=O)NC3CC3)c3ccccn23)c1 | 113
Cc1nc(C)n(C2CCCN(C(=O)c3ccccc3C)C2)n1 (stereo not given) | -12.6
Cc1nnc([C@H]2CC[C@@H]3[C@@H](CCN3CC3CCOCC3)O2)o1 | -25.5
Cc1cc(CN2CC[C@H]3C[C@H](C)O[C@@H]3C2)no1 | -27.6
Cc1cccc(NC(=O)c2[nH]nc(C(C)C)c2Br)n1 | 73.4
CS(=O)(=O)N1CCO[C@@H]2CN(C(=O)C3CC(F)(F)C3)C[C@@H]2C1 | -14.3
C=Cn1ncc(CN2C[C@@H]3C[C@@H](O)CN3C[C@@H]2Cc2ccccc2)c1C | -6.39
O=C(C1CCOCC1)N1CC[C@H]2[C@H]1CCN2c1nncs1 | -28.6
Nc1nccc(N2CCCC(CO)(CCOc3ccccc3)C2)n1 (stereo not given) | -23.1
c1ccc(N2CCOCC3(CCCN(c4nccs4)C3)C2)nc1 (stereo not given) | 66
O[C@@]1(c2ccccn2)CC[C@H]2CN(Cc3cccc(Cl)c3Cl)C[C@H]21 | -48.7
Cc1cc(OCc2cccc(F)c2)ccc1NC(=O)C(C)NC(N)=O (stereo not given) | -1.33
Cc1cc(NCCO)nc(-c2ccccc2O)n1 | 19.7
Cn1cc(N2C(=O)CC[C@@H]3[C@H]2CCN3Cc2cccc(C#N)c2)cn1 | -11.3
O=S1(=O)C[C@@H]2[C@H](C1)N(Cc1ncc[nH]1)CCN2C/C=C/c1ccccc1 | 5.07
O=C(C[C@H]1[C@H]2CN(C(=O)CO)C[C@@H]12)Nc1cccnc1 | -10.3
COCCN1CC[C@H]2CN(c3cc(OC)ncn3)C[C@@H]2C1=O | 25.2
CCS(=O)(=O)N1C[C@H]2CC[C@@]3(N=C(C)N(CC(C)C)C3=O)[C@H]2C1 | -10.2
COCCn1c2c(ccc1=O)CCN(Cc1ccoc1)CC2 | 19
O=C(N[C@@H]1CN(Cc2ccccn2)[C@@H]2COC[C@@H]21)C1CCC1 | -11.8
CC(=O)N1N=C(c2ccco2)OC1C(=O)NCC(C)C (stereo not given) | 52.5
O=C(CC1CC1)N1C[C@H]2CCN[C@H]2C1 | 1.79
